The list shows a part of the results. Active and inactive are the calls of the source. Rule as the data show it: active = inhibition above about 32%; inactive = the rest.
molecular target: Mu-type opioid receptor (Homo sapiens) + Delta-type opioid receptor (Homo sapiens) (UniProt P35372+P41143); experiment: OPRM1-OPRD1 heterodimer inverse agonism – cell-based, luminescence, confirmation (AID 504900); conditions: cells expressing OPRM1/OPRD1 heterodimer, at 9.3 µM, hits give high values;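 also: 0% = cells with DMSO and 100% = wells lacking cells with DMSO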
Sequence (P35372 whole entry, looked up): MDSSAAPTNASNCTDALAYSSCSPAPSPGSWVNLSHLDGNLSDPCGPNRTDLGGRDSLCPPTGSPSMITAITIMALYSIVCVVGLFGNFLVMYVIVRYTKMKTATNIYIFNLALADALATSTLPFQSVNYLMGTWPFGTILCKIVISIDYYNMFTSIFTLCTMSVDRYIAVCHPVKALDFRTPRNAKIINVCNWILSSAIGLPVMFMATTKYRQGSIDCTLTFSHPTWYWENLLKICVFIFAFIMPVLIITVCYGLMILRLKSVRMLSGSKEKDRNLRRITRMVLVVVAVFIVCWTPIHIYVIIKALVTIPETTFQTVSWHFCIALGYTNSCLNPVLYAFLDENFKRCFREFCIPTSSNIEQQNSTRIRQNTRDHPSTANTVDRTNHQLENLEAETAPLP
Sequence (P41143 whole entry, looked up): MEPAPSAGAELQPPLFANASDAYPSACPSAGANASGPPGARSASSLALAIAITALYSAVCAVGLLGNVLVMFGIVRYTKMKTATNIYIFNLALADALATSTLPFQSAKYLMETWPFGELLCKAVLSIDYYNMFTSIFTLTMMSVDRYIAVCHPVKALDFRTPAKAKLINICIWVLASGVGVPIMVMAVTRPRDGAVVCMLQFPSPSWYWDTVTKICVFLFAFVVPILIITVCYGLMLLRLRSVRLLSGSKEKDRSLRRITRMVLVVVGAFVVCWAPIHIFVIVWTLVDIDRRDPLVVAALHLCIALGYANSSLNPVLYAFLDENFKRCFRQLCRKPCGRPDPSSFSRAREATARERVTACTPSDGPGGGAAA

inhibition, inactive:
COC(=O)Cc1c(-c2[nH]c3ccccc3c2CC(=O)OC)[nH]c2ccccc12 -123%
CC(C)OC(=O)CN1C(=O)C(=O)c2ccccc21 -355%
COc1cc(NS(=O)(=O)c2ccc3ccccc3c2)c2ncccc2c1 -82.7%
O=C1C(=O)N(c2ccccc2)c2ccccc21 -11.8%
O=C1C(=O)N(CC2COc3ccccc3O2)c2ccccc21 (stereo not drawn) 15.2%
Cc1ccc(C(=O)CNc2ccc(F)cc2)cc1 -20%
Cc1cccc(C)c1NC(=O)C(Cl)C(=O)c1ccccc1 (stereo not drawn) -42.6%
Cc1cccc(N=Nc2c(O)[nH]c3ccc(F)cc23)c1 20.6%
CCOc1ccc(NC(=O)c2cccc3c2C(=O)N(CC2CCCO2)C3)cc1 (stereo not drawn) -4.18%
CCOC(=O)CN1C(=O)C(O)(CC(=O)c2ccccn2)c2ccccc21 (stereo not drawn) 24.7%
CCOC(=O)CN1C(=O)C(=O)c2cc(C)ccc21 -25.7%
Cc1ccc(NNC(=O)c2cccs2)cc1Cl -17.7%
CN(O)C(=S)c1ccccc1 16.7%
O=[N+]([O-])/C=C/c1ccc2c(ccn2Cc2ccccc2)c1 -234%
Oc1ccc(N=Nc2nccs2)c(O)c1 12.6%
Cc1cccc2c1N(CC(=O)OC(C)C)C(=O)C2=O -138%

inhibition, active:
CSCCC(NC(=O)COc1ccccc1)C(=O)OCC(=O)c1cc2ccccc2o1 (stereo not drawn) 37.5%
O=C(CCl)NNc1cccc(Cl)n1 69.8%

Source: PubChem BioAssay AID504900 (The Scripps Research Institute Molecular Screening Center, 2011)
